Experiments:
Assay in all cases: PBM binding z-score (relative to random genomic background probes); higher = stronger binding; sequences stand for … in GC…GCGATTGACAGCGTAGAATGAAGG
[1] = test system: FXR:RXRa (NR concentration 270 nM, RXRa partner concentration 90 nM)
How it was run: (§1)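 Ligand-free nuclear receptor dimers were bound for 1 h to custom Agilent 4×180K protein-binding microarrays. Detection used antibodies against each partner (one per run). Binding z-scores rest on regression-normalized fluorescence, with random background probes as the reference.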

[2] = test system: LXRa:RXRa (NR concentration 270 nM, RXRa partner concentration 90 nM)
How it was run: as §1

[3] = test system: LXRa homodimer (NR concentration 270 nM)
How it was run: as §1

[4] = test system: LXRb:RXRa (NR concentration 270 nM, RXRa partner concentration 90 nM)
How it was run: as §1

[5] = test system: LXRb homodimer (NR concentration 270 nM)
How it was run: as §1

[6] = test system: PPARa:RXRa (NR concentration 270 nM, RXRa partner concentration 90 nM)
How it was run: as §1

[7] = test system: PPARg:RXRa (NR concentration 180 nM, RXRa partner concentration 90 nM)
How it was run: as §1

[8] = test system: PPARg:RXRa 270nM:90nM, anti-RXR (NR concentration 270 nM, RXRa partner concentration 90 nM)
How it was run: as §1

[9] = test system: PPARg:RXRa 30nM:10nM, anti-RXR (NR concentration 30 nM, RXRa partner concentration 10 nM)
How it was run: as §1

[10] = test system: PPARg:RXRa 90nM:30nM, anti-RXR (NR concentration 90 nM, RXRa partner concentration 30 nM)
How it was run: as §1

[11] = test system: PPARg:RXRa DBDmut IVT, anti-RXR (DBD mutation: RXRa K156A/R161A, NR concentration 270 nM, RXRa partner concentration 90 nM)
How it was run: as §1

[12] = test system: PPARg:RXRa IVT, anti-PPARg (NR concentration 270 nM, RXRa partner concentration 90 nM)
How it was run: as §1

[13] = test system: PPARg DBDmut:RXRa IVT, anti-PPARg (DBD mutation: PPARg1 K132A/R137A, NR concentration 270 nM, RXRa partner concentration 90 nM)
How it was run: as §1

[14] = test system: PPARg DBDmut IVT, anti-PPARg (DBD mutation: PPARg1 K132A/R137A, NR concentration 270 nM)
How it was run: as §1

[15] = test system: PPARg homodimer (NR concentration 180 nM)
How it was run: as §1

[16] = test system: PXR:RXRa (NR concentration 270 nM, RXRa partner concentration 90 nM)
How it was run: as §1

[17] = test system: PXR homodimer (NR concentration 270 nM)
How it was run: as §1

[18] = test system: RARa:RXR (NR concentration 270 nM, RXRa partner concentration 90 nM)
How it was run: as §1

[19] = test system: RARa homodimer (NR concentration 270 nM)
How it was run: as §1

[20] = test system: RARb:RXRa (NR concentration 270 nM, RXRa partner concentration 90 nM)
How it was run: as §1

Sequence	PBM binding z-score [1]	PBM binding z-score [2]	PBM binding z-score [3]	PBM binding z-score [4]	PBM binding z-score [5]	PBM binding z-score [6]	PBM binding z-score [7]	PBM binding z-score [8]	PBM binding z-score [9]	PBM binding z-score [10]	PBM binding z-score [11]	PBM binding z-score [12]	PBM binding z-score [13]	PBM binding z-score [14]	PBM binding z-score [15]	PBM binding z-score [16]	PBM binding z-score [17]	PBM binding z-score [18]	PBM binding z-score [19]	PBM binding z-score [20]
ATCGAAAGATCGAAGGTGAGTATACCCACCCGAA	0.128	-0.167	-0.351	-0.103	-0.379	0.477	0.73	0.539	0.2	0.266	-0.781	0.354	-0.115	-0.0294	-0.0886	0.0692	-0.598	0.121	0.67	0.215
AGTCAAAGTTAAGGACGAGGTAACGTAAAGCACG	-0.0625	-0.031	-0.464	-0.186	-0.644	0.245	0.85	0.357	0.301	0.179	-0.606	0.576	-0.425	0.362	-0.757	-0.127	0.18	1.19	0.205	0.889
CCTACTGGGCCATTCAGAGGTCATTGAGCATATG	2.93	4.74	6.54	3.65	0.261	4.02	2.49	3.28	1.01	2.38	4	4.21	0.182	-0.178	2.75	4.88	2.54	4.74	0.462	3.14
TCTATTAGTTGATTCGGGCAACCGAAACAGCGGA	0.597	0.339	0.411	0.655	0.739	0.742	-0.102	1.84	3.9	2.85	1.91	0.598	0.957	0.979	0.106	0.3	0.223	0.414	0.742	0.671
ACTATTAGTTGAATTAGGGCAACCGATACGACGC	0.466	-0.0406	0.224	-0.00259	0.376	1.19	1.47	1.12	0.71	1.04	2.66	3.69	1.92	1.76	1.34	-0.0416	0.205	0.264	1.47	0.87
GAAACGAGGGCAAAGTTGATAGCATCTGTCGACG	1.38	1.27	-0.429	1.02	-0.45	4.4	7.78	7.51	7.45	8.19	5.26	5.32	0.311	0.0519	0.722	1.32	0.236	1.98	0.209	2.38
TCTTGTAGATCAAGCAGATTAAGAAAGCCTGAGT	0.096	-0.059	-0.156	0.0422	-0.403	0.442	-0.257	1.19	2.63	2.02	1.46	0.135	-0.162	0.384	-0.288	0.232	-0.000804	0.536	-0.326	-0.301
TTACCAAGGTGAGCTGAGGTCGTTCATCCAACTC	1.08	1.32	0.0661	0.862	-1.08	1.68	0.347	1	0.0261	0.463	1.05	2.17	-0.164	-0.434	-0.159	5.33	0.906	1.82	-0.552	1.74
CCAACTGGGCCAAAGGTCATTGATTCCAATGCTC	4.93	4.78	3.93	4.85	0.383	6.66	12.4	10.4	10.8	11.4	5.49	7	0.378	1.89	3.57	5.33	1.49	6.04	0.958	4.35
AGAGACAGGTGATGAAGGTAACTCAGGCTATCAT	0.266	0.0997	0.0687	0.476	0.372	0.328	0.629	0.513	0.448	0.733	-0.111	0.416	0.748	0.187	0.847	0.283	0.671	0.263	1.15	0.706
AGTCAAATTTCAGGACGAGGTAACGTAAAGCACG	0.0503	-0.145	0.0565	0.0191	-0.153	-0.229	0.688	-0.178	-0.0529	-0.261	-0.406	0.239	0.677	0.285	0.523	-0.111	0.169	0.428	0.17	0.269
TCATATAGGTAAAGTTGAAAGTCGAACGATATGA	0.231	0.886	-0.186	0.68	-0.123	2.11	1.9	3.23	3.72	3.52	3.68	2.66	1.6	1.18	0.5	0.661	0.0596	0.908	0.307	1.08
CGTCCAAGGTCAGAAGGTCAGTGAAAGCGACGTG	5.88	4.43	0.719	3.22	-0.0292	5	3.62	4.51	0.861	3.11	2.28	3.06	0.15	-0.646	3.82	4.48	0.822	5.89	1.32	5.45
TCATATAGGTAAATGCCAGGTGAAAGTCCGATCT	1.31	1.12	0.378	0.902	0.0242	1.62	0.873	2.48	3.67	3.1	4.32	2.79	1.11	0.542	0.867	0.553	0.292	1.21	0.678	0.624
GTACCAAGGTGAATAGGCCGTTGATGAGTAGGCG	0.0834	0.126	-0.456	-0.22	-0.582	1.08	0.806	0.724	-0.00292	0.38	1.64	2.14	-0.316	-0.431	0.326	0.0653	-0.287	0.238	0.218	1.36
